Compounds without any hit were thinned out: in the full panel of roughly 79,000, 15% have a hit. Active and inactive are the calls of the source. Rule as the data show it: active = growth inhibition above about 70%; inactive = the rest.
Experiment: NCI Yeast Anticancer Drug Screen. Data for the rad50 strain (AID 155);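 also: 0% = growth of vehicle-only cultures of the same strain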
Details: S. cerevisiae rad50 strain growth inhibition; at 50.0 µM; hits give high values
Outline: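 Growth of the mutant yeast was measured after compound exposure and referenced to vehicle-treated cultures.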

| Compound | growth inhibition |
| --- | --- |
| Cc1cc(C)cc(C(=O)NCc2ccc[n+]([O-])c2)c1 | -10.3% (inactive) |
| CC(C)(C)OC(=O)N[C@H]1CCN(C2CCCCC2)C1=O | -34.9% (inactive) |
| Cc1ccc(S(=O)(=O)N2CCCCC2)cc1 | -11.8% (inactive) |
| Cc1cc(C)c(C(=O)OCCN(C)C)c(C)c1 | 10.8% (inactive) |
| C[N+]12C=CC=C1C(N1CCCC1)c1sc(-c3ccc(Cl)cc3)cc12 (stereo not given) | 7.9% (inactive) |
| O=C(c1cccs1)N(C(=S)N1CCN(c2ccccc2)CC1)c1ccccc1 | -2.7% (inactive) |
| CCCCCCOC(=O)c1cccc(C)c1 | 7.15% (inactive) |
| COc1ccc(C(c2cc3c(cc2O)OCO3)N2CCOCC2)c(OC)c1 (stereo not given) | -75.2% (inactive) |
| O=C1CN(c2cccc(Cl)c2)C(=O)CN1CCN1CC(=O)N(c2cccc(Cl)c2)CC1=O | -35.2% (inactive) |
| CCOC(=O)C1CC(C)c2[nH]c3ccccc3c21 (stereo not given) | 2.2% (inactive) |
| CC(=O)N(C)Nc1ccccc1 | 2.45% (inactive) |
| N#CCCOCC(COCCC#N)(COCCC#N)COCCC#N | -11.9% (inactive) |
| Oc1ccc(-c2ccc(Br)cc2)cc1 | -25.1% (inactive) |
| CCOC(=O)C(CCSC)(CCN(C)Cc1ccccc1)C(=O)OCC | -23.1% (inactive) |
| CCCNC(=S)NN1C2CSC1CS2 | 3.15% (inactive) |
| O=c1[nH]c(=O)n(C2CC(O)C(CO)O2)cc1Cl (stereo not given) | 0.75% (inactive) |
| O=C1C=CC(=O)C1 | 16% (inactive) |
| O=C(Cc1cc[n+]([O-])cc1)C(=O)Nc1cc(Cl)c(Cl)cc1Cl | -27.4% (inactive) |
| COc1cc2cnc(-c3ccncc3)c(N)c2cc1OC | -0.75% (inactive) |
| O=C1c2cc([N+](=O)[O-])ccc2-c2c(I)cccc21 | 4.25% (inactive) |

| Compound | growth inhibition |
| --- | --- |
| NC(=O)C(CCN1CCCCC1)c1ccccc1 (stereo not given) | 27.2% (inactive) |
| C[C@@]12CCC3C1C=C1C(=O)c4cc(O)ccc4C(=O)[C@]1(O2)[C@@]3(C)C=O | -10.7% (inactive) |
| O=C(/C=C/c1ccc(F)c(F)c1)OCCc1ccccc1 | 28.1% (inactive) |
| Cc1ccc(C)c(NC(=O)C(=O)C(C2C(C)CC(=O)C2CC(=O)O)[N+](=O)[O-])c1 (stereo not given) | 7.05% (inactive) |
| CC1=NN(c2nc(N)nc(CCl)n2)CC1 | 11.1% (inactive) |
| Cc1ccc(C)c(NC(=O)Nc2cccc(Cl)c2)c1 | -6.1% (inactive) |
| O=C(c1ccc2c(c1)C(=O)OC2=O)c1ccc2c(c1)C(=O)OC2=O | -22.5% (inactive) |
| O=C(O)C(CCCN1C(=O)c2ccccc2C1=O)N1C(=O)c2ccccc2C1=O (stereo not given) | -13.1% (inactive) |
| Cc1nc(CCCCCCCC(=O)O)ccc1O | 6.25% (inactive) |
| C=CC(O)CCCCCC (stereo not given) | -4.9% (inactive) |
| O=C(O)C#Cc1cccc(Cl)c1 | -20.4% (inactive) |
| Cn1c(=O)c2c(=O)n3ccccc3nc2n(C)c1=O | 48% (inactive) |
| COC(=O)c1cnc2nc(N3CCOCC3)[nH]n2c1=O | 8.3% (inactive) |
| N#Cc1c(/C=C/c2ccccc2)c2c([nH]c1=S)CCCCC2 | 0.35% (inactive) |
| O=c1[nH]cnc2ncnn12 | 20% (inactive) |
| CCOC(=S)SCc1ccc([N+](=O)[O-])cc1 | 69.8% (inactive) |
| NC(=O)Cc1cc2c(cc1CO)OCO2 | 3.85% (inactive) |
| Nc1c(Br)c(Cl)c(Br)c2c1-c1ccc(Cl)cc1C2 | -13.1% (inactive) |
| N#CC1CC=CCN1CCc1ccccc1 (stereo not given) | -9.5% (inactive) |
| Clc1cccc2c(SCCCCCSc3c4ccccc4nc4c(Cl)cccc34)c3ccccc3nc12 | -3.45% (inactive) |

Experiment: NCI Yeast Anticancer Drug Screen. Data for the mec2-1 strain (AID 157)
Details: S. cerevisiae mec2-1 strain, at 50.0 µM, hits give high values
Outline: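 Mutant yeast (mec2-1) grown with compound; growth inhibition relative to vehicle control reported.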

| Compound | growth inhibition |
| --- | --- |
| Cc1cc(C)cc(C(=O)NCc2ccc[n+]([O-])c2)c1 | -5.6% (inactive) |
| CC(C)(C)OC(=O)N[C@H]1CCN(C2CCCCC2)C1=O | -10.1% (inactive) |
| Cc1ccc(S(=O)(=O)N2CCCCC2)cc1 | -3.35% (inactive) |
| Cc1cc(C)c(C(=O)OCCN(C)C)c(C)c1 | 2% (inactive) |
| C[N+]12C=CC=C1C(N1CCCC1)c1sc(-c3ccc(Cl)cc3)cc12 (stereo not given) | -11.3% (inactive) |
| O=C(c1cccs1)N(C(=S)N1CCN(c2ccccc2)CC1)c1ccccc1 | -11.1% (inactive) |
| CCCCCCOC(=O)c1cccc(C)c1 | 4.4% (inactive) |
| COc1ccc(C(c2cc3c(cc2O)OCO3)N2CCOCC2)c(OC)c1 (stereo not given) | -31.1% (inactive) |
| O=C1CN(c2cccc(Cl)c2)C(=O)CN1CCN1CC(=O)N(c2cccc(Cl)c2)CC1=O | -11.7% (inactive) |
| CCOC(=O)C1CC(C)c2[nH]c3ccccc3c21 (stereo not given) | 6.9% (inactive) |
| CC(=O)N(C)Nc1ccccc1 | -10.7% (inactive) |
| N#CCCOCC(COCCC#N)(COCCC#N)COCCC#N | -24.4% (inactive) |
| Oc1ccc(-c2ccc(Br)cc2)cc1 | -6% (inactive) |
| CCOC(=O)C(CCSC)(CCN(C)Cc1ccccc1)C(=O)OCC | -3.05% (inactive) |
| CCCNC(=S)NN1C2CSC1CS2 | 14.9% (inactive) |
| O=c1[nH]c(=O)n(C2CC(O)C(CO)O2)cc1Cl (stereo not given) | -11.1% (inactive) |
| O=C1C=CC(=O)C1 | -7.95% (inactive) |
| O=C(Cc1cc[n+]([O-])cc1)C(=O)Nc1cc(Cl)c(Cl)cc1Cl | -11.9% (inactive) |
| COc1cc2cnc(-c3ccncc3)c(N)c2cc1OC | 8.4% (inactive) |
| O=C1c2cc([N+](=O)[O-])ccc2-c2c(I)cccc21 | 2.7% (inactive) |

| Compound | growth inhibition |
| --- | --- |
| NC(=O)C(CCN1CCCCC1)c1ccccc1 (stereo not given) | -7.35% (inactive) |
| C[C@@]12CCC3C1C=C1C(=O)c4cc(O)ccc4C(=O)[C@]1(O2)[C@@]3(C)C=O | 2% (inactive) |
| O=C(/C=C/c1ccc(F)c(F)c1)OCCc1ccccc1 | 29% (inactive) |
| Cc1ccc(C)c(NC(=O)C(=O)C(C2C(C)CC(=O)C2CC(=O)O)[N+](=O)[O-])c1 (stereo not given) | 10.9% (inactive) |
| CC1=NN(c2nc(N)nc(CCl)n2)CC1 | 6.35% (inactive) |
| Cc1ccc(C)c(NC(=O)Nc2cccc(Cl)c2)c1 | 21.2% (inactive) |
| O=C(c1ccc2c(c1)C(=O)OC2=O)c1ccc2c(c1)C(=O)OC2=O | -39.9% (inactive) |
| O=C(O)C(CCCN1C(=O)c2ccccc2C1=O)N1C(=O)c2ccccc2C1=O (stereo not given) | -3.3% (inactive) |
| Cc1nc(CCCCCCCC(=O)O)ccc1O | 7.25% (inactive) |
| C=CC(O)CCCCCC (stereo not given) | -27.8% (inactive) |
| O=C(O)C#Cc1cccc(Cl)c1 | -24.3% (inactive) |
| Cn1c(=O)c2c(=O)n3ccccc3nc2n(C)c1=O | 48% (inactive) |
| COC(=O)c1cnc2nc(N3CCOCC3)[nH]n2c1=O | -0.3% (inactive) |
| N#Cc1c(/C=C/c2ccccc2)c2c([nH]c1=S)CCCCC2 | -17.5% (inactive) |
| O=c1[nH]cnc2ncnn12 | 4.2% (inactive) |
| CCOC(=S)SCc1ccc([N+](=O)[O-])cc1 | 18.4% (inactive) |
| NC(=O)Cc1cc2c(cc1CO)OCO2 | 1.8% (inactive) |
| Nc1c(Br)c(Cl)c(Br)c2c1-c1ccc(Cl)cc1C2 | -4.8% (inactive) |
| N#CC1CC=CCN1CCc1ccccc1 (stereo not given) | -5.75% (inactive) |
| Clc1cccc2c(SCCCCCSc3c4ccccc4nc4c(Cl)cccc34)c3ccccc3nc12 | -8.9% (inactive) |
